# Laboratory results: PubChem BioAssay (NCATS)
# Inconclusive results are not listed. Active and inactive are the calls of the source. Unless noted, calls follow the shape of the dose curve; as a rule, active = well fitted curve in the direction sought with a large enough effect; inconclusive = small, poorly fitted or top-dose-only effect, or another doubt; inactive = no such curve, though single readings can be large; an effect the other way counts as inactive or inconclusive.
# Assays:
# [1] = biological target: Lysosomal acid glucosylceramidase (Homo sapiens) (UniProt P04062); assay: Glucocerebrosidase-p2 (AID 348; in the data active = potency below about 10 µM; also: potency is read from the fitted curve at half-maximal effect); settings: purified GBA, blue fluorogenic substrate, 40 min
# Summary of the method: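 Normal human glucocerebrosidase (0.2 nM) with blue fluorogenic substrate (80 uM final) in citrate/phosphate pH 5.9 with 10mM sodium taurocholate, 0.01% tween-20; 40 min RT, NaOH/glycine stop; fluorescence Ex 365/Em 440; AC50 from a titration from 0.6 nM upwards.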
# [2] = AP1 Signaling Pathway (AID 357; active = well fitted curve in either direction with a large enough effect, not every such curve was filed as active;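 also: ME-180 reporter cells stimulated with EGF at its EC50 level; % is scaled to controls: 0 for no effect and ±100 for the full control effect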); settings: ME-180 AP-1-bla reporter, EGF-induced, beta-lactamase ratio, 5 h; at 7.69 µM (top of the series) unless noted
# Summary of the method: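 AP-1-bla ME-180 cells, Opti-MEM + 0.5% dialyzed FBS, plated overnight 37 °C. Cpd titration + EC50 EGF, 5 h 37 °C. CCF4 2.5 h RT; ex 405, em 460/530 ratio → %activity, AC50.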
# [3] = biological target: Cytochrome P450 1A2 (Homo sapiens) (UniProt P05177); assay: p450-cyp1a2 (AID 410; calls by dose curve; also: potency is read from the fitted curve at half-maximal effect); settings: recombinant CYP1A2, luciferin-ME demethylation, luminescence; series mostly up to 57 µM
# Summary of the method: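 Luminescent demethylation readout: Luciferin-ME (100uM, equal to Km) turned over by 20nM CYP1A2 for 60 min at room temperature after NADPH regeneration addition, following 10 min compound preincubation. Normalization used 57 uM furafylline as full inhibition.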
# [4] = biological target: Glucocorticoid receptor (Homo sapiens) (UniProt P04150); assay: GR-EFC Redistribution (AID 451; calls by dose curve; also: potency is read from the fitted curve at half-maximal effect); settings: CHO-K1 GR-EFC translocation, beta-gal luminescence, 2 h
# Summary of the method: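 CHO-K1 cells expressing nuclear EA and GR-ED fragments of b-gal; compounds titrated up to 46 uM final, 2 h at 37 C. GR nuclear translocation read as complemented b-gal luminescence after 1 h RT detection.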
# [5] = biological target: Mitogen-activated protein kinase 10 (Mus musculus) (UniProt Q61831); assay: JNK3 AlphaScreen Assay (AID 530; active = well fitted curve in either direction with a large enough effect, not every such curve was filed as active;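 also: kinase came from lysate of stimulated human HepG2 cells; signal reports phosphorylation of biotinylated GST-cJun 1-79 at Ser73 with 10 µM ATP; % is scaled to controls: 0 for no effect and ±100 for the full control effect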); settings: JNK3 lysate, c-Jun phosphorylation; series mostly up to 57.1 µM
# Summary of the method: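 Activity was read by AlphaScreen after JNK3-containing HepG2 lysate (cytokine pre-activated) phosphorylated biotinylated GST-cJun with 10 uM ATP at room temperature. Phospho-Ser73 cJun antibody with Protein-A acceptor beads provided detection.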
# [6] = biological target: 3',5'-cyclic-AMP phosphodiesterase 4B (Homo sapiens) (UniProt Q07343); assay: qHTS Assay for Inhibitors of PDE-IV (AID 607; active = well fitted activation curve with a large enough effect in the main read-out, with a control signal flat, not every such curve was filed as active; also: % of control where 0% means no effect); settings: HEK293 ACTOne CNG channel cells, membrane potential fluorescence; series mostly up to 22.9 µM
# Summary of the method: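 Cell-based read-out of cAMP via a modified cyclic nucleotide-gated channel and membrane potential dye (535/590 nm) in HEK293 cells expressing PDE4 endogenously. Compounds tested up to 22.9 uM final; 100 uM RO 20-1724 reference.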
# [7] = biological target: Cytochrome P450 3A4 (Homo sapiens) (UniProt P08684); assay: qHTS Assay for Inhibitors and Substrates of Cytochrome P450 3A4 (AID 884); settings: recombinant CYP3A4, Luciferin-PPXE luminescence; series mostly up to 57.1 µM; also: potency is read from the fitted curve at half-maximal effect; nearly all actives have a fitted effect of over 50% in size
# Summary of the method: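 Luminescent readout of luciferin produced by CYP3A4 (20 nM) dealkylation of Luciferin-PPXE, 25 uM (its KM). NADPH-driven reaction ran 60 min at RT after 10 min compound preincubation; data scaled to 57 uM ketoconazole as 100% inhibition.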
# [8] = biological target: Cytochrome P450 3A4 (Homo sapiens) (UniProt P08684); assay: qHTS Assay for Activators of Cytochrome P450 3A4 (AID 885); settings: recombinant CYP3A4, Luciferin-PPXE luminescence, 60 min; series mostly up to 57.1 µM; also: nearly all actives have a fitted effect of over 65% in size
# Summary of the method: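 Luminescent readout of luciferin formed from 25 uM Luciferin-PPXE (KM level) by 20 nM CYP3A4 in 200 mM KPO4, with 60 min NADPH-driven reaction at room temperature after 10 min compound exposure. Ketoconazole (57 uM) defined 100% inhibition.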
# [9] = biological target: Cytochrome P450 2C19 (Homo sapiens) (UniProt P33261); assay: qHTS Assay for Inhibitors and Substrates of Cytochrome P450 2C19 (AID 899); settings: recombinant CYP2C19, luciferin-H EGE luminescence; series mostly up to 57.1 µM; also: potency is read from the fitted curve at half-maximal effect; nearly all actives have a fitted effect of over 60% in size
# Summary of the method: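 5 nM human CYP2C19 with 10uM Luciferin-H EGE (at KM) in 50mM KPO4, compound preincubated 10 min at 37C, then NADPH regeneration for 60 min at 37C. Luciferin read by luminescence after detection reagent; normalized to 57uM ketoconazole as full inhibition.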
# [10] = qHTS Assay for Identification of Small Molecule Agonists for Hypoxia Response Element Signaling Pathway (AID 914; active = well fitted activation curve with a large enough effect in the signal ratio, with a control signal flat, not every such curve was filed as active; the % refers to the signal ratio; also: potency is read from the fitted curve at half-maximal effect); settings: ME-180 HRE-bla reporter, beta-lactamase ratio, CoCl2, 17 h; activation: stronger effect = higher value
# Summary of the method: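 qHTS titration; ME-180 HRE-bla cells; EC50 CoCl2 co-treatment, 17 h at 37 degrees Celsius; CCF4 dye, ex 405nm, em 460nm and 530nm; %Activity from ratio; AC50.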
# [11] = qHTS Assay for Lipid Storage Modulators (AID 1519; calls by dose curve); settings: Drosophila S3 cells, BODIPY lipid droplet/cell ratio, laser cytometry, cells loaded with oleic acid; for activity change, negative = inhibition: at 57.5 µM (top of the series)
# Summary of the method: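 Cells seeded at 5,000 per well were treated with compounds over a concentration series and loaded with oleic acid (400 uM, as added). Lipid droplet fluorescence (488 nm excitation, 500-530 nm channel) was read by laser-scanning cytometry and normalized to 20 uM Triacsin C.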
# [12] = biological target: Dual specificity protein kinase CLK4 (Homo sapiens) (UniProt Q9HAZ1); assay: qHTS Assay for Inhibitors of CDC-like Kinase 4 (ADP-FP Assay) (AID 1795); settings: Transcreener ADP fluorescence polarization; series mostly up to 50 µM; also: nearly all actives have a fitted effect of over 60% in size; also: potency is read from the fitted curve at half-maximal effect
# Summary of the method: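 Recombinant Clk4 (6.25 nM) phosphorylated 100 uM RS repeat peptide with 1 uM ATP in 25 mM Tris pH 7.5, 10 mM MgCl2, 0.5 mM EGTA, 2.5 mM DTT, 0.01% Triton X-100 for 1 h. ADP was detected by Transcreener ADP2 competitive fluorescence polarization after 30 min at room temperature.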
# [13] = biological target: Ubiquitin carboxyl-terminal hydrolase 1 (Homo sapiens) (UniProt O94782); assay: Inhibitors of USP1/UAF1: Pilot qHTS (AID 504865); settings: purified USP1/UAF1, Ub-rhodamine cleavage fluorescence; series mostly up to 54.9 µM;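 also: rhodamine fluorescence freed from ubiquitin-rhodamine substrate followed over time; top concentration of the series differs between compounds; % is scaled to controls: 0 for no effect and ±100 for the full control effect; nearly all actives have a fitted effect of over 35% in size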
# Summary of the method: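 USP1/UAF1 complex at 1 nM preincubated 15 min at room temperature with compound, then Ub-Rho substrate added at 150 nM final. Fluorescence (480/540 nm) read kinetically in 50 mM HEPES pH 7.8, 0.5 mM EDTA, 1 mM TCEP, 0.1 mg/ml BSA, 0.01% Tween-20.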
# [14] = Primary qHTS for small molecule stabilizers of the endoplasmic reticulum resident proteome: Secreted ER Calcium Modulated Protein (SERCaMP) assay (AID 1508630); settings: SH-SY5Y GLuc-SERCaMP (Gaussia luciferase released on ER calcium loss) secretion, thapsigargin, luminescence; series mostly up to 38.4 µM; also: % is scaled to controls: 0 for no effect and ±100 for the full control effect
# Summary of the method: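 The SH-SY5Y reporter protocol was run at 3 concentrations up to 38.3 uM (primary) or 11 concentrations (follow-up): 16 h compound, 100 nM thapsigargin for 4 h, then extracellular luciferase luminescence.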
# [15] = NFAT Signaling Pathway (AID 444; active = well fitted curve in either direction with a large enough effect, not every such curve was filed as active;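 also: carbachol stimulus at about its EC50 of 1 µM final; % is scaled to controls: 0 for no effect and ±100 for the full control effect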); settings: Jurkat NFAT-bla M1, carbachol, beta-lactamase ratio, 5 h; at 7.69 µM (top of the series) unless noted
# Summary of the method: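 Jurkat cells with NFAT-driven β-lactamase reporter and co-expressed M1 receptor, stimulated with carbachol (final 1 uM, ~EC50), compound titration, 5 h at 37 °C. CCF4 loaded 1 h at RT; 460/530 nm ratio gave %activity and AC50.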
# [16] = Stat Signaling Pathway (AID 446; active = well fitted curve in either direction with a large enough effect, not every such curve was filed as active); settings: ME-180 (cervical carcinoma) SIE beta-lactamase reporter, IL-6 stimulated, 5 h; at 7.69 µM (top of the series) unless noted
# Summary of the method: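 FRET read-out (405 nm excitation, 460/530 nm emission) of a beta-lactamase reporter under a STAT-inducible element in ME-180 cervical carcinoma cells. Cells with compound receive 40 pM IL-6 for 5 h. Values are normalised to AC90 stimulation and AC90 JAK-inhibitor controls.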
# [17] = biological target: Glucocorticoid receptor (Homo sapiens) (UniProt P04150); assay: GR-GFP Redistribution (AID 450;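 active = compounds whose dose series gives a full or clear partial fitted curve of increased nuclear translocation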; also: potency is read from the fitted curve at half-maximal effect); settings: U2OS GR-GFP nuclear translocation, laser cytometry, 2 h
# [18] = Confirmation and Secondary Assay for Modulators of Hemoglobin Beta Chain Splicing at IVS2 654 locus (AID 910); settings: HeLa EGFP-654 splicing reporter, GFP fluorescence, 48 h; series mostly up to 38.3 µM;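 also: HeLa cells stably carrying EGFP split by mutant beta-globin IVS2-654 intron; % of control where 0% means no effect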
# Summary of the method: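 HeLa cells stably expressing EGFP interrupted by β-globin IVS2-654 intron, seeded overnight in Opti-MEM/2% FCS, then treated 2 days at 37 °C. Restored splicing read as total peak GFP intensity per well by laser scanning cytometry (488 nm excitation, 500–520 nm emission); 500 nM antisense PNA as control.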
# [19] = Confirmation and Secondary Assay for Modulators of Hemoglobin Beta Chain Splicing at IVS2 705 locus (AID 930); settings: HeLa EGFP-705 splicing reporter, GFP fluorescence, 48 h; series mostly up to 38.3 µM;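 also: HeLa cells stably expressing the EGFP-705 splicing reporter; GFP fluorescence per well restored by corrected splicing of the IVS2-705 intron in EGFP; % of control where 0% means no effect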
# Summary of the method: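 Secondary splice-site specificity test uses HeLa expressing CMV-driven EGFP interrupted by IVS2-705; cells were treated 2 days at 37C with 500 nM antisense PNA as positive control.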
# [20] = measured here: cell count channel max response
# [21] = measured here: lipid channel max response
# Sequence of Glucocorticoid receptor (Homo sapiens) (P04150 whole entry, looked up, the tested form may be a part): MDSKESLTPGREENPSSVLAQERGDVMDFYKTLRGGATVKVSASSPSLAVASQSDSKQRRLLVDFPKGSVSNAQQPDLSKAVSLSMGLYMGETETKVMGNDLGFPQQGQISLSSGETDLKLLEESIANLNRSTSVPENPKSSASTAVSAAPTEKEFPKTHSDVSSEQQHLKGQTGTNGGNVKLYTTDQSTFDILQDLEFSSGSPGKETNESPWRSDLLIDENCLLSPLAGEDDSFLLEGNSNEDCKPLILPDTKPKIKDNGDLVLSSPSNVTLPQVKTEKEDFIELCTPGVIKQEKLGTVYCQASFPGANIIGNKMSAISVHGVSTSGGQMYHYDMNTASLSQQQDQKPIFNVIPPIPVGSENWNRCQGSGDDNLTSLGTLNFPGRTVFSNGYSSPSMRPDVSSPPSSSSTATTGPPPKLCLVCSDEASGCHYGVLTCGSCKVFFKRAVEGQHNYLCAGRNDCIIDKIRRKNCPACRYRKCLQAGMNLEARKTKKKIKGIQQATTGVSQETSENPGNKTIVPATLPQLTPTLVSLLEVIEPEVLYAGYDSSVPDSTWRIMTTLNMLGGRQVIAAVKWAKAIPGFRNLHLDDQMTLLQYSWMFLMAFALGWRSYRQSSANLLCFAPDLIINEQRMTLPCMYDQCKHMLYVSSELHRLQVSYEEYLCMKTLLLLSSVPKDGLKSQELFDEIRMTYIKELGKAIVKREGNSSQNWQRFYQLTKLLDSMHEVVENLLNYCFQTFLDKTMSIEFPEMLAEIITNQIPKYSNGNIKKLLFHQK
# Sequence of Cytochrome P450 3A4 (Homo sapiens) (P08684 whole entry, looked up): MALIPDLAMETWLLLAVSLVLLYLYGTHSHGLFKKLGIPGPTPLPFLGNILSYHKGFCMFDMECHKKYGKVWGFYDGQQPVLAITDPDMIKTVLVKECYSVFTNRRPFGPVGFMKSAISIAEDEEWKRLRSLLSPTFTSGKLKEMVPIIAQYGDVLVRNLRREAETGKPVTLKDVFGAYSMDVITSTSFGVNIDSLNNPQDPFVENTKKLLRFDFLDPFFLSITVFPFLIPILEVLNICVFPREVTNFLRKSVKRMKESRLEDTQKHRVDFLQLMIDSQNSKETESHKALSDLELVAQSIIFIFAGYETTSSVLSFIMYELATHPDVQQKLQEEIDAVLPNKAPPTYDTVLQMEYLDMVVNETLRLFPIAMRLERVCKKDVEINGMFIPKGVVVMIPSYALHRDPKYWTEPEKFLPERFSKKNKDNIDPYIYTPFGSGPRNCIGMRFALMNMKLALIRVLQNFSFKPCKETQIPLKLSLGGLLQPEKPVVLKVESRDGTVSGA
# Sequence of Lysosomal acid glucosylceramidase (Homo sapiens) (P04062 whole entry, looked up): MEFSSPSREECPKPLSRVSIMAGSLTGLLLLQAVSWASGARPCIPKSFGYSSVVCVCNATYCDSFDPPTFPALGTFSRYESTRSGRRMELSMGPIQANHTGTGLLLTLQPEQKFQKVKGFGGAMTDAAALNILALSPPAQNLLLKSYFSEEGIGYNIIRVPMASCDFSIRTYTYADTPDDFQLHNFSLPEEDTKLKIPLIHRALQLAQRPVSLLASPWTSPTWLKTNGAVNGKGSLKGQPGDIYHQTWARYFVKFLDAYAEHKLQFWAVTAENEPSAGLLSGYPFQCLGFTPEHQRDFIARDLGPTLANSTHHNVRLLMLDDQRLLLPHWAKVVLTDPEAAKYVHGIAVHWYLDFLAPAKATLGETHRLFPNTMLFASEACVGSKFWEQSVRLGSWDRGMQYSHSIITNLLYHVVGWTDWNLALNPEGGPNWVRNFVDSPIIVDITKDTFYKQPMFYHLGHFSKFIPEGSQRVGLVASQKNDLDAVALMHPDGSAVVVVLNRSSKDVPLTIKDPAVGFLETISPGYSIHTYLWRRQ
# Sequence of Ubiquitin carboxyl-terminal hydrolase 1 (Homo sapiens) (O94782 whole entry, looked up): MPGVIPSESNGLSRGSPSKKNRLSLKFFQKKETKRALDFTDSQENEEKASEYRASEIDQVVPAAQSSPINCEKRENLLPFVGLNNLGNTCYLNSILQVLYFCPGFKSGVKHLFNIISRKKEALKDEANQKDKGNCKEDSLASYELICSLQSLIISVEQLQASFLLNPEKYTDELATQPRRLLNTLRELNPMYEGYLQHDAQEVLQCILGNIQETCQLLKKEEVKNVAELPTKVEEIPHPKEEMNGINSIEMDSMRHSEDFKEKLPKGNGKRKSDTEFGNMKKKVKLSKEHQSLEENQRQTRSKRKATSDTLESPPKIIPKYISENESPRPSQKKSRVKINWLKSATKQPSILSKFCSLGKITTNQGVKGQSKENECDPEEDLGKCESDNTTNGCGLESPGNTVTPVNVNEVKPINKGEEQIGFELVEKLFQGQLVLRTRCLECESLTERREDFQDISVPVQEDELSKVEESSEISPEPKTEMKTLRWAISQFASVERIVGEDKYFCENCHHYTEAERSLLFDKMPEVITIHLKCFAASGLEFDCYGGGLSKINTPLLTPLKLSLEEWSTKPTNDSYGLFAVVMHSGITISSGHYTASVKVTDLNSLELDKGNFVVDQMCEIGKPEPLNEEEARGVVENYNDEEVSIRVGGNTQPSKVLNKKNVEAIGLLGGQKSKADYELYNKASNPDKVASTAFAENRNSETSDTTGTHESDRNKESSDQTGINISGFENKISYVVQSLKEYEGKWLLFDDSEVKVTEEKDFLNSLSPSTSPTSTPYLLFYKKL
# Sequence of 3',5'-cyclic-AMP phosphodiesterase 4B (Homo sapiens) (Q07343 whole entry, looked up): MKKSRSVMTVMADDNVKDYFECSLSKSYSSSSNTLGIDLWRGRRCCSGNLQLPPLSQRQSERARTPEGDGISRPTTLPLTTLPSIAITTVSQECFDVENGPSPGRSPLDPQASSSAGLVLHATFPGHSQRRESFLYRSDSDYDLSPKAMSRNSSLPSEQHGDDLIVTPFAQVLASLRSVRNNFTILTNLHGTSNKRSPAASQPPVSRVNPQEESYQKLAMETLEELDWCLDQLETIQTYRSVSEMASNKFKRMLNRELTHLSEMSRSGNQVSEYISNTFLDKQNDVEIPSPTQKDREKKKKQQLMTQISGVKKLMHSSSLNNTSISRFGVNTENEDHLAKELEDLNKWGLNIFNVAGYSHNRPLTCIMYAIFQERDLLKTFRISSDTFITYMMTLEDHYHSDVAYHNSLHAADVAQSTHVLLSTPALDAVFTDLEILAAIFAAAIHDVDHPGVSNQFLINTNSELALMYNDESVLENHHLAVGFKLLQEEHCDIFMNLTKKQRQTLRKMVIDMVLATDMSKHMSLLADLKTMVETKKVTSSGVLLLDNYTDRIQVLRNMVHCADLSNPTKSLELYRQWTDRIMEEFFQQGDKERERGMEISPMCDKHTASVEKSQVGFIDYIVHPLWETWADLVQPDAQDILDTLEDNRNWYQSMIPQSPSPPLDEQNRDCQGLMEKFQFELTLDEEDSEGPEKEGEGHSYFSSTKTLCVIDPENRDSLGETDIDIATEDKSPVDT
# Sequence of Cytochrome P450 1A2 (Homo sapiens) (P05177 whole entry, looked up): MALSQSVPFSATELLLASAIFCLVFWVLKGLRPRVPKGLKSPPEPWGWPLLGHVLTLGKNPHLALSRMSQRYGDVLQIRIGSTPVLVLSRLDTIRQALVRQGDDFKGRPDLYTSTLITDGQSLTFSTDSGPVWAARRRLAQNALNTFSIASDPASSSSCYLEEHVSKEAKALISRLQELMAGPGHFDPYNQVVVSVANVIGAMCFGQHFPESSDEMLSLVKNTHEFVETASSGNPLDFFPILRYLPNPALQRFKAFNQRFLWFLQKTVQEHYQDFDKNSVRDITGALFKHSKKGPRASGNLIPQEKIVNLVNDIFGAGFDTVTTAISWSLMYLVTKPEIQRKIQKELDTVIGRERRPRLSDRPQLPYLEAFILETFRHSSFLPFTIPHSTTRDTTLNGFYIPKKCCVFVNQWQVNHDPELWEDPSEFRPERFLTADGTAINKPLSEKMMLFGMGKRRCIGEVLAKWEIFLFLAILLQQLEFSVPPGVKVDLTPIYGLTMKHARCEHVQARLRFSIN
# Sequence of Dual specificity protein kinase CLK4 (Homo sapiens) (Q9HAZ1 whole entry, looked up): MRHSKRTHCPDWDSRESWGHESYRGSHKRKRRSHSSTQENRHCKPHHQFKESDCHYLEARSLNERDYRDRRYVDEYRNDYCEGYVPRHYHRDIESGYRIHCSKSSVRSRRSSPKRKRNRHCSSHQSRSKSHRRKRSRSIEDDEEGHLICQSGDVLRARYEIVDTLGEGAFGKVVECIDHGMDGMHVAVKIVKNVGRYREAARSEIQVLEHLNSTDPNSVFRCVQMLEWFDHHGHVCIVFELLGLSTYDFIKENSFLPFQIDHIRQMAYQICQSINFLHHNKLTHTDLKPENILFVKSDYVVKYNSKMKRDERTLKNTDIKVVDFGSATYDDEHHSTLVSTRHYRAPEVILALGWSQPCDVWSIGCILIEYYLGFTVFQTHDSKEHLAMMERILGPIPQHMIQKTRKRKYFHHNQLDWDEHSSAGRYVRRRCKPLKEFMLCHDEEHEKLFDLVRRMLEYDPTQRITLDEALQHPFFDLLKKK
# Sequence of Cytochrome P450 2C19 (Homo sapiens) (P33261 whole entry, looked up): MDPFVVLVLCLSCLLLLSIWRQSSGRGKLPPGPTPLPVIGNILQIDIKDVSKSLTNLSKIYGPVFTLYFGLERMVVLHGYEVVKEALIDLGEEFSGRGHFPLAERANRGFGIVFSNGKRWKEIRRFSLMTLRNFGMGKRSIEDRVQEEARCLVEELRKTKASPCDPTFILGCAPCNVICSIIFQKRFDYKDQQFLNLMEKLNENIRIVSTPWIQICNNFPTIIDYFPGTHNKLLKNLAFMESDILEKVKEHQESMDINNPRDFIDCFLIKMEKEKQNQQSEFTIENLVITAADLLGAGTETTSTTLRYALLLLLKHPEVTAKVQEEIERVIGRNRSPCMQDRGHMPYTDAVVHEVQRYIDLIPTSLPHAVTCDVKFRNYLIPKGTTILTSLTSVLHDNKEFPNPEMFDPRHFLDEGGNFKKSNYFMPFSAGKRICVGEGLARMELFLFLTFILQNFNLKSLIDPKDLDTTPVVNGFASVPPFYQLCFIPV
structure (smiles),measurement,setting,value
Cc1noc(C)c1-c1ccc2ncnc(NCc3cccnc3)c2c1,Potency,[1],> 11.4 µM (inactive)
same,"activity change, negative = inhibition",[2],26.4% (inactive)
same,Potency,[3],0.316 µM (active)
same,Potency,[4],> 46 µM (inactive)
same,outcome,[5],inactive
same,Potency,[6],inactive
same,Potency,[7],2.51 µM (active)
same,Potency,[8],inactive
same,Potency,[9],0.02 µM (active)
same,Potency,[10],3.16 µM (active)
same,"activity change, negative = inhibition",[11],-3.3% (inactive)
same,max response,[11]; [20],10.5%
same,max response,[11]; [21],6%
same,Potency,[12],0.794 µM (active)
same,Potency,[13],inactive
same,Potency,[14],inactive
COc1ccc(Oc2ncc3ncc(=O)n(C)c3n2)cc1,Potency,[1],> 11.4 µM (inactive)
same,"activity change, negative = inhibition",[2],-12.2% (inactive)
same,Potency,[3],3.98 µM (active)
same,"activity change, negative = inhibition",[15],-6.92% (inactive)
same,"activity, negative = inhibition",[16],-7.6% (inactive)
same,Potency,[17],> 9.22 µM (inactive)
same,Potency,[4],> 46 µM (inactive)
same,outcome,[5],inactive
same,Potency,[6],inactive
same,Potency,[8],inactive
same,"activity change, negative = inhibition",[11],5.63% (inactive)
same,max response,[11]; [20],9.26%
same,max response,[11]; [21],14.1%
same,Potency,[12],inactive
same,Potency,[13],inactive
same,Potency,[14],inactive
COc1cccc(-c2cncnc2NCc2ccccc2)c1,Potency,[1],> 11.4 µM (inactive)
same,"activity change, negative = inhibition",[2],-17.1% (inactive)
same,Potency,[3],5.01 µM (active)
same,"activity change, negative = inhibition",[15],1.11% (inactive)
same,"activity, negative = inhibition",[16],-9.01% (inactive)
same,Potency,[17],> 46 µM (inactive)
same,Potency,[4],> 46 µM (inactive)
same,outcome,[5],inactive
same,Potency,[6],inactive
same,Potency,[7],0.316 µM (active)
same,Potency,[8],inactive
same,Potency,[9],1.58 µM (active)
same,outcome,[18],inactive
same,outcome,[19],inactive
same,"activity change, negative = inhibition",[11],9.98% (inactive)
same,max response,[11]; [20],12.4%
same,max response,[11]; [21],12.8%
same,Potency,[13],inactive
same,Potency,[14],inactive
